Laboratory results taken from PubChem BioAssay (NCI).
Compounds without any hit were thinned out: in the full panel of roughly 79,000, 15% have a hit. Activity calls are given as the source filed them. No stated cut-off is given here; in the data, active means growth inhibition above about 70%; inactive means the rest.

Assays:
[1] = NCI Yeast Anticancer Drug Screen. Data for the mec2-1 strain (AID 157); conditions: S. cerevisiae mec2-1 strain, stronger effect = higher value
How it was run: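 Readout is yeast growth inhibition, normalised to vehicle-treated controls, in the mec2-1 strain exposed to compound.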

[2] = NCI Yeast Anticancer Drug Screen. Data for the rad14 strain (AID 159);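 further: 0% = growth of vehicle-treated control cultures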; conditions: S. cerevisiae rad14 strain growth inhibition, stronger effect = higher value
How it was run: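 Vehicle-treated cultures served as the baseline for growth inhibition of a DNA repair-mutant yeast strain exposed to each compound.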

[3] = NCI Yeast Anticancer Drug Screen. Data for the sgs1 mgt1 strain (AID 161);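 further: 0% = growth of cultures given vehicle only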; conditions: S. cerevisiae sgs1 mgt1 strain, stronger effect = higher value
How it was run: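 Compounds are added to genetically altered yeast, and growth is compared with cultures given vehicle alone to give percent inhibition.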

[4] = NCI Yeast Anticancer Drug Screen. Data for the CLN2oe strain (AID 163);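 further: 0% = growth of vehicle-only control cultures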; conditions: S. cerevisiae CLN2oe strain, stronger effect = higher value
How it was run: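 Values reflect how much compound exposure reduced yeast growth, referenced to vehicle-exposed cells. Assay organism is a strain with a defined genetic change affecting cell-cycle control.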

[5] = NCI Yeast Anticancer Drug Screen. Data for the cln2 rad14 strain (AID 165);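 further: 0% = growth equal to vehicle treated cultures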; conditions: S. cerevisiae cln2 rad14 strain, stronger effect = higher value
How it was run: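 Relative to vehicle controls, growth inhibition of compound-treated cln2 rad14 yeast was recorded.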

[6] = NCI Yeast Anticancer Drug Screen. Data for the bub3 strain (AID 167); conditions: S. cerevisiae bub3 mutant strain, stronger effect = higher value
How it was run: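 Inhibition values come from growth of compound-treated mutant yeast normalised to vehicle-treated controls.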

[7] = NCI Yeast Anticancer Drug Screen. Data for the wt2 strain (AID 169);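 further: 0% = growth of vehicle-treated yeast cultures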; conditions: S. cerevisiae wt2 strain growth inhibition, stronger effect = higher value
How it was run: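 Values express reduction in yeast growth under compound treatment, referenced to vehicle-treated cells.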

[8] = NCI Yeast Anticancer Drug Screen. Data for the mlh1 strain (AID 171);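 further: 0% = growth of vehicle-treated control cultures of the same strain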; conditions: S. cerevisiae mlh1 strain growth inhibition, stronger effect = higher value
How it was run: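 Steps: expose the defined-mutant yeast strain to compound; expose a parallel culture to vehicle; measure growth; express compound effect as inhibition relative to the vehicle culture.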

[9] = NCI Yeast Anticancer Drug Screen. Data for the mlh1 rad18 strain (AID 175); conditions: S. cerevisiae mlh1 rad18 strain growth inhibition, stronger effect = higher value
How it was run: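 Test agents were incubated with a yeast strain of defined genotype (DNA damage repair defect). Inhibition of growth was derived by comparison with vehicle-exposed cultures.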

[10] = NCI Yeast Anticancer Drug Screen. Data for the rad18 strain (AID 177); conditions: S. cerevisiae rad18 mutant growth inhibition, stronger effect = higher value
How it was run: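 A genetically defined yeast mutant impaired in DNA damage repair was treated with test compounds, then its growth was measured against cultures receiving vehicle alone.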

[11] = NCI Yeast Anticancer Drug Screen. Data for the rad52 strain (AID 147);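 further: 0% = growth of vehicle-treated control cultures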; conditions: S. cerevisiae rad52 mutant growth inhibition, stronger effect = higher value
How it was run: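 Screen used a yeast mutant impaired in DNA repair. After compound exposure, growth was measured. Values reflect inhibition compared with vehicle-treated cells.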

[12] = NCI Yeast Anticancer Drug Screen. Data for the wt1 strain (AID 149);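 further: 0% = growth of vehicle-treated wt1 cultures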; conditions: S. cerevisiae wt1 strain (SPY 50644) growth inhibition, stronger effect = higher value
How it was run: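 Vehicle-normalised growth inhibition; strain wt1; compound exposure.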

[13] = NCI Yeast Anticancer Drug Screen. Data for the rad50EPP+ strain (AID 151);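 further: 0% = growth of vehicle-treated control cultures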; conditions: S. cerevisiae rad50 mutant strain, stronger effect = higher value
How it was run: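 Exposing the rad50EPP+ strain to each compound, growth was compared with vehicle-only cultures to give inhibition.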

[14] = NCI Yeast Anticancer Drug Screen. Data for the mgt1 strain (AID 153); conditions: S. cerevisiae mgt1 mutant growth inhibition, stronger effect = higher value
How it was run: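 Genetically defined yeast (mgt1) treated with compound; inhibition of growth expressed against vehicle-treated controls.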

[15] = NCI Yeast Anticancer Drug Screen. Data for the rad50 strain (AID 155);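 further: 0% = growth of vehicle-only cultures of the same strain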; conditions: S. cerevisiae rad50 strain growth inhibition, stronger effect = higher value
How it was run: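 A DNA repair-deficient yeast mutant serves as the test organism; compound-induced growth inhibition is calculated against vehicle-treated cells.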

[16] = NCI Yeast Anticancer Drug Screen. Data for the sgs1 strain (AID 173);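 further: 0% = growth of vehicle-only control cultures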; conditions: S. cerevisiae sgs1 mutant, stronger effect = higher value
How it was run: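 Treat defined-mutant yeast with compound; measure growth; calculate inhibition relative to vehicle-treated cells.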

[17] = at 5.0 µM (retest, dose inferred, filed as 0.5)
[18] = at 50.0 µM (retest, dose inferred, filed as 5.0)

Measured: growth inhibition

O=C1C=C(NCCc2cc(Br)c(O)c(Br)c2)C(=O)c2ncccc21
active: [1]; [18] 92% | [1]; at 50.0 µM 73.8% | [1]; at 100.0 µM 93% | [2]; at 33.0 µM 82% | [2]; at 100.0 µM 93% | [3]; [18] 83% | [3]; at 50.0 µM 89.5% | [4]; at 100.0 µM 90% | [5]; [18] 90% | [6]; [18] 96% | [6]; at 50.0 µM 95.5% | [6]; at 100.0 µM 94% | [7]; at 100.0 µM 91% | [8]; at 33.0 µM 82% | [8]; at 100.0 µM 96% | [9]; [18] 95% | [9]; at 50.0 µM 91% | [10]; at 11.0 µM 75% | [10]; at 33.0 µM 91% | [10]; at 100.0 µM 95%
inactive: [1]; [17] -5% | [1]; at 11.0 µM 28% | [1]; at 33.0 µM 69% | [2]; at 1.2 µM 24% | [2]; at 3.7 µM 21% | [2]; at 11.0 µM 23% | [3]; [17] 4% | [4]; at 1.2 µM -5% | [4]; at 3.7 µM 39% | [4]; at 11.0 µM 41% | [4]; at 33.0 µM 55% | [5]; [17] 21% | [5]; at 50.0 µM 46.2% | [6]; at 1.2 µM -2% | [6]; at 3.7 µM -6% | [6]; [17] 12% | [6]; at 11.0 µM 5% | [6]; at 33.0 µM 68% | [7]; at 1.2 µM 13% | [7]; at 3.7 µM 15% | [7]; at 11.0 µM 26% | [7]; at 33.0 µM 67% | [8]; at 1.2 µM 27% | [8]; at 3.7 µM 27% | [8]; at 11.0 µM 36% | [9]; [17] 21% | [10]; at 1.2 µM 55% | [10]; at 3.7 µM 54%

CC(=O)O/N=C1C=C/C(=C(/C#N)c2ccccc2)C=C/1C
active: [11]; at 33.0 µM 99% | [11]; at 100.0 µM 96% | [12]; at 33.0 µM 99% | [12]; at 100.0 µM 97% | [13]; at 3.7 µM 81% | [13]; at 11.0 µM 95% | [13]; at 33.0 µM 97% | [13]; at 100.0 µM 94% | [14]; at 11.0 µM 75% | [14]; at 33.0 µM 99% | [14]; at 100.0 µM 96% | [15]; at 33.0 µM 98% | [15]; [18] 98% | [15]; at 50.0 µM 99.5% | [15]; at 100.0 µM 94% | [1]; at 33.0 µM 99% | [1]; [18] 98% | [1]; at 50.0 µM 99.5% | [1]; at 100.0 µM 96% | [2]; at 33.0 µM 99% | [2]; at 100.0 µM 96% | [3]; [17] 77% | [3]; [18] 99% | [3]; at 50.0 µM 99.2% | [4]; at 33.0 µM 99% | [4]; at 100.0 µM 96% | [5]; [18] 98% | [5]; at 50.0 µM 99% | [6]; at 33.0 µM 99% | [6]; [18] 99% | [6]; at 50.0 µM 99.5% | [6]; at 100.0 µM 91% | [7]; at 33.0 µM 99% | [7]; at 100.0 µM 96% | [8]; at 33.0 µM 99% | [8]; at 100.0 µM 95% | [16]; at 11.0 µM 94% | [16]; at 33.0 µM 99% | [16]; at 100.0 µM 95% | [9]; [18] 98% | [9]; at 50.0 µM 98.8% | [10]; at 33.0 µM 99% | [10]; at 100.0 µM 95%
inactive: [11]; at 1.2 µM 6% | [11]; at 3.7 µM 15% | [11]; at 11.0 µM 63% | [12]; at 1.2 µM 3% | [12]; at 3.7 µM 5% | [12]; at 11.0 µM 24% | [13]; at 1.2 µM 43% | [14]; at 1.2 µM 2% | [14]; at 3.7 µM 6% | [15]; at 1.2 µM 5% | [15]; at 3.7 µM 10% | [15]; [17] 41% | [15]; at 11.0 µM 37% | [1]; at 1.2 µM -1% | [1]; at 3.7 µM 4% | [1]; [17] 16% | [1]; at 11.0 µM 19% | [2]; at 1.2 µM 1% | [2]; at 3.7 µM 7% | [2]; at 11.0 µM 25% | [4]; at 1.2 µM -6% | [4]; at 3.7 µM 0% | [4]; at 11.0 µM 16% | [5]; [17] 4% | [6]; at 1.2 µM -8% | [6]; at 3.7 µM -11% | [6]; [17] 0% | [6]; at 11.0 µM 4% | [7]; at 1.2 µM 2% | [7]; at 3.7 µM 7% | [7]; at 11.0 µM 65% | [8]; at 1.2 µM 3% | [8]; at 3.7 µM 8% | [8]; at 11.0 µM 53% | [16]; at 1.2 µM 21% | [16]; at 3.7 µM 54% | [9]; [17] 49% | [10]; at 1.2 µM 12% | [10]; at 3.7 µM 26% | [10]; at 11.0 µM 56%
